# From PubChem BioAssay (NCATS)
# Inconclusive results are not listed. A number with no mark means an inactive call. The source made the active and inactive calls. Calls come from the whole dose curve; as a rule, active = well fitted inhibition curve with a large enough effect; inconclusive = small, poorly fitted or top-dose-only effect; inactive = flat fitted curve, though single readings scatter.
# How the values were obtained:
# [1] = test system: CRL-7250; assay: Cytotoxic Profiling of Annotated Libraries Using Quantitative High-Throughput Screening (AID 1296008); settings: Five cell lines viability, CellTiter-Glo ATP luminescence, 48-72 h; max response: stronger effect = lower value; for max response: % is set by controls: 0 for no effect and ±100 for the full control effect
# Summary of the method: (§1)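 Compounds were pin-transferred onto cells and incubated 48 or 72 hr at 37 degree Celsius, 95% humidity. CellTiter-Glo was added, plates sat 10 min at room temperature, then ATP-coupled luminescence was imaged as the viability read-out.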
# [2] = test system: HEK293; assay: as above; settings: Five cell lines viability, CellTiter-Glo ATP luminescence, 48-72 h; max response: stronger effect = lower value
# Summary of the method: as §1
# [3] = test system: KB-3-1; assay: as above; settings: Five cell lines viability, CellTiter-Glo ATP luminescence, 48-72 h; max response: stronger effect = lower value
# Summary of the method: as §1
# [4] = test system: HaCat; assay: as above; settings: Five cell lines viability, CellTiter-Glo ATP luminescence, 48-72 h; max response: stronger effect = lower value
# Summary of the method: as §1
# [5] = test system: W2; assay: qHTS profiling for inhibitors of Plasmodium falciparum proliferation (AID 504749); settings: P. falciparum in erythrocytes, SYBR Green DNA, 72 h; series mostly up to 28.7 µM
# Summary of the method: (§2)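 Quantitative HTS: compounds pinned into medium, infected erythrocytes added (0.3% parasitemia, 2.5% hematocrit), 72 h culture at 37 C under 5% CO2. Saponin/Triton lysis with SYBR Green I, overnight RT, then fluorescence read.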
# [6] = test system: SC27B; assay: as above; settings: P. falciparum in erythrocytes, SYBR Green DNA, 72 h; series mostly up to 28.7 µM
# Summary of the method: as §2
# [7] = test system: TAB109; assay: as above; settings: P. falciparum in erythrocytes, SYBR Green DNA, 72 h; series mostly up to 28.7 µM
# Summary of the method: as §2
# [8] = test system: TAB113; assay: as above; settings: P. falciparum in erythrocytes, SYBR Green DNA, 72 h; series mostly up to 28.7 µM
# Summary of the method: as §2
# [9] = test system: TAB165; assay: as above; settings: P. falciparum in erythrocytes, SYBR Green DNA, 72 h; series mostly up to 28.7 µM
# Summary of the method: as §2
# Note: nearly all actives have a fitted effect of over 60% in size.
# Potency is the fitted concentration of half-maximal effect.
compound,measurement,setting,value
CCCCCCCCCCCCCCCCCCNC(=O)OC1CCN(C(=O)OC[C@H](COC(=O)N(Cc2cccc[n+]2CC)C(=O)c2ccccc2OC)OC)CC1,Potency,[1],8.41 µM (active)
same,Potency,[2],7.5 µM (active)
same,Potency,[3],6.51 µM (active)
CCCN(CCC)C(=O)C(CCC(=O)OCCCN1CCN(CCOC(=O)Cc2c(C)n(C(=O)c3ccc(Cl)cc3)c3ccc(OC)cc23)CC1)NC(=O)c1ccccc1 (configuration not stated),max response,[1],-6.96%
same,max response,[4],-0.687%
CCCCC(=O)OCC(=O)[C@H]1[C@H](C)C[C@H]2[C@@H]3C[C@H](F)C4=CC(=O)C=C[C@]4(C)[C@@]3(F)[C@@H](O)C[C@@]21C,max response,[1],-1.6%
same,max response,[4],1.04%
Nc1ccc2cc3ccc(N)cc3nc2c1,Potency,[5],7.57 µM (active)
same,Potency,[1],7.5 µM (active)
same,Potency,[2],2.37 µM (active)
same,Potency,[4],3.76 µM (active)
O=C(c1cc(O)c(O)c(O)c1)c1ccc(O)c(O)c1O,max response,[1],-19.4%
same,max response,[4],-2.77%
CCNC(=O)NCCCOc1cccc(CN2CCCCC2)c1,max response,[1],-12.2%
same,max response,[2],-59.3%
same,max response,[3],-12.8%
CCCC(=O)c1cc(O)c(O)cc1O,max response,[1],-22.6%
same,max response,[4],-3.56%
C[C@H](CN1CCCC1)C(=O)c1ccc(C(F)(F)F)cc1,max response,[1],3.63%
same,max response,[2],-20.1%
same,max response,[3],4.58%
Cc1ccc(Cl)c(OCC(O)CNC(C)(C)C)c1 (configuration not stated),outcome,[1],inactive
same,max response,[4],2.84%
CC(C)NCCCC1(C(N)=O)c2ccccc2-c2ccccc21,outcome,[1],inactive
same,max response,[4],4.87%
C/C=C(/C(=C/C)c1ccc(OC(C)=O)cc1)c1ccc(OC(C)=O)cc1,max response,[1],0.166%
same,outcome,[4],inactive
CCc1cc2cc(OC)c(OC)cc2c(Cc2ccccc2)n1,outcome,[1],inactive
same,outcome,[4],inactive
Nc1c2ccccc2nc2ccccc12,Potency,[6],10 µM (active)
same,Potency,[7],7.08 µM (active)
same,Potency,[8],10 µM (active)
same,Potency,[9],8.91 µM (active)
same,Potency,[5],8.49 µM (active)
same,Potency,[1],8.41 µM (active)
same,Potency,[2],5.96 µM (active)
CN(C)CCOC1=Cc2ccccc2Sc2ccc(Cl)cc21,max response,[1],-2.09%
same,outcome,[4],inactive
CCOC(=O)c1ccc(NC(=O)CN2CCCCC2)cc1,max response,[1],-6.82%
same,max response,[4],4.59%
O=C(OCCN1CCOCC1)c1cccnc1Nc1cccc(C(F)(F)F)c1,max response,[1],-4.59%
same,outcome,[4],inactive
O=C(Nc1ccc(S(=O)(=O)N2CCOCC2)cc1)c1cc(Cl)ccc1NS(=O)(=O)c1ccc(Cl)s1,max response,[1],-9.47%
same,outcome,[2],inactive
same,max response,[3],-23.1%
Cc1ccc(CCn2c3c(c4cc(Cl)ccc42)CN(C)CC3)cn1,max response,[1],-3.39%
same,outcome,[4],inactive
